Assay results taken from PubChem BioAssay (NCI).
About 79,000 compounds went through this panel and 15% of them were active in at least one assay; those are over-represented in the sample as a whole. Unmarked numbers belong to inactive results. Activity calls are given as the source filed them. Cut-off read from the data, not from the text of the source: active = growth inhibition above about 70%; inactive = the rest.

test: NCI Yeast Anticancer Drug Screen. Data for the sgs1 mgt1 strain (AID 161);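 note: 0% = growth of cultures given vehicle only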; conditions: S. cerevisiae sgs1 mgt1 strain, at 50.0 µM, hits give high values
Method: Growth inhibition of yeast strains with defined genetic alterations is measured as a screen for potential anti-cancer activity. Selected strains with alterations in DNA damage repair or cell cycle control were exposed to compounds and growth inhibition was measured relative to vehicle treated controls. The strain used in this assay is sgs1 mgt1

| Compound | growth inhibition |
| --- | --- |
| CC[N+](C)(CC)CC(O)C[N+]1(C)CC2CCCCC2C1 (stereo not given) | 6.2% |
| CCOc1ccc2nc(NC(=O)/C(CC(=O)CC(C3=C(O)c4ccccc4CC3=O)c3ccccc3)=N\O)sc2c1 (stereo not given) | -12.6% |
| c1ccc(N/N=C2/CSCc3ccccc32)cc1 | 91.5% (active) |
| O=C(c1cc2ccccc2s1)c1ccccc1Cc1cccc2ccccc12 | 31.2% |
| CCOC(=O)[n+]1c(C)ccc2ccccc21 | -9.55% |
| CC(=O)NNc1ncc(C(=O)/C=C/c2ccccc2C)s1 | 12.5% |
| Cc1cc(=O)n2c(n1)sc1ccc3ccccc3c12 | 3.1% |
| COC(=O)c1ccc(OC(=O)Nc2ccc(Br)cc2)cc1 | 27% |
| Cc1c[nH]c(=O)n(CC(=O)C2(O)CCC3C4CCC5=CC(=O)CCC5(C)C4CCC32C)c1=O (stereo not given) | -10.9% |
| O=[N+]([O-])C1CCC(N=Nc2c(O)ccc3ccccc23)CC1 (stereo not given) | 4.65% |
| COC(=O)C(C(=O)C(=O)Nc1c(Cl)cc([N+](=O)[O-])cc1Cl)c1nc2cc(C)c(C)cc2[nH]c1=O (stereo not given) | 20.8% |
| Cc1c(O)nc(N)[nH]c1=O | -22.6% |
| O=C1CCCCCCCCCCC1Cc1cc(O)c(CC2CCCCCCCCCCC2=O)cc1O (stereo not given) | -5.95% |
| CC(C)(C)C1CCC(=NO)CC1 (stereo not given) | 16.5% |
| CN(Cc1ccccc1)C(=O)c1ccc(C(=O)N(C)Cc2ccccc2)cc1 | 19.4% |
| CC(C)/C=C(/CC(C)C)C(CCC(=O)Nc1ccccc1)C(=O)Nc1ccccc1 (stereo not given) | 4.1% |
| Cc1c(C(=O)CC2OC(=O)C(Cl)=C2Cl)c2ccccc2n1C(=O)Nc1ccc(Cl)cc1 (stereo not given) | 11.1% |
| C[n+]1c(C2(O)CCCCCCCCCCC2)sc2ccccc21 | 1.5% |
| COC(=O)C(N)Cc1ccc(OCc2ccccc2)cc1 (stereo not given) | -2.25% |
| NCCCOCCN1CCN(c2ccccc2)CC1 | 0.75% |

| Compound | growth inhibition |
| --- | --- |
| CC(=O)c1cccc2cc(CC(=O)c3ccccc3)c(=O)oc12 | 6.4% |
| CCN(CC)CCC(O)(Cc1ccccc1)c1cccc(Cl)c1 (stereo not given) | 5.75% |
| OCCCCCCO | 16.1% |
| CCOC(=O)N1C(c2ccccc2)N(c2ccccc2)C(c2ccccc2)N1C(=O)OCC (stereo not given) | 22.9% |
| [Cl][Pt+2][Cl].[NH-]c1ccc(CC(=O)O)cc1[NH-] | 23.4% |
| Cc1cc(Cl)ccc1OC(=O)NC1CCCCC1 | -2.35% |
| CCCCCCCCCCCCCCCCCCNC(=O)NCc1ccncc1 | -11.3% |
| CC1=CC(=O)N(n2c(-c3ccccc3)n[nH]c2=O)C1=O | -4.45% |
| ClC1(c2ccccc2)c2ccccc2C(Cl)(c2ccccc2)c2ccccc21 (stereo not given) | -6.7% |
| COc1ccccc1C1CCCCC1SCC(=O)O (stereo not given) | 2.05% |
| O=C(O)C#Cc1ccccc1[N+](=O)[O-] | 11.3% |
| COc1ccc(CCn2cnn3c(=O)c4ccccc4nc3c2=O)cc1OC | -9.1% |
| CCOC(=O)/C(C)=C(/O)C(=O)OCC | -22% |
| O=C(c1ccncc1)n1nc(-c2ccccc2)c(N=Nc2ccccc2[N+](=O)[O-])c1-c1ccccc1 | -9.3% |
| COc1ccc(COC(=O)NNC(=O)C2CSC(c3ccccc3)N2C(C)=O)cc1 (stereo not given) | -15.8% |
| COc1ccc(C(CC(=O)c2ccccc2)C(=O)c2ccc3c(c2)OCO3)cc1 (stereo not given) | -38.8% |
| COCCCNC1=C(C#N)C(=O)NC(c2cccs2)S1 (stereo not given) | 3.45% |
| COC(=O)CCS/C=C/C(=O)O | -2.4% |
| CC1(C)CC(=O)C(/C=N/C(N)=S)=C(O)C1 | -13.8% |
| CC(=O)c1cc2ccccc2o1 | -4% |
